Compounds with a hit are over-represented: about 1.5% of the library has one in this group of screens.
Rin1 Abl inh – inhibitors of human Rin1-Abl protein interaction. AID 588664. TR-FRET Rin1/Abl binding, biochemical. hit rate 0.4% among 360,000. P00519+Q13671. inhibition, % at 7.35 µM; in the data active = inhibition above about 5%, passing the limit was not always enough
ARNT TACC3 PPI – disruptors of human ARNT/TACC3 interaction; inhibition, % at 9.99 µM; AlphaScreen His-ARNT PAS-B/GST-TACC3 binding, luminescence; TACC3 fragment carries E629A point mutation; hit rate 0.66% among 390,000;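 active = mean inhibition of replicates at least 50% and at least half of replicates each reaching 50%; inconclusive = half or more replicates reach 50% but mean below 50%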;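 also: 0% = complete ARNT plus TACC3 wells and 100% = ARNT alone without TACC3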
AI-2 QS mod – modulators of Vibrio harveyi AI-2 quorum sensing system | AID 2094 | hit rate 0.4% among 300,000 | Vibrio harveyi JMH597 AI-2 luminescence/OD600 ratio, 9 h; active compounds read low; strain lacks LuxN and CqsS sensors; 0 = neutral-control median | activity change, % at 7.5 µM; in the data active = activity change below about -75%, passing the limit was not always enough; inconclusive = no clear call, values can overlap the other calls;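 also: luminescence divided by OD600 gain over 9 h not by final OD600 alone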
HGIII-sPLA2 inh – Blocks human group III sPLA2 activity. Q9NZ20. QFRET BODIPY PC-A2 liposome hydrolysis, fluorescence. inhibition, % at 12.2 µM. hit rate 0.56% among 370,000. AID 743126;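 active = inhibition above mean plus 3 SD of compounds lying within the high and low control bounds, cut at about 19% in these data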;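 also: 0% = median of test compound wells and 100% = no enzyme DMSO wells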
Target sequence (Q9NZ20 whole entry, looked up): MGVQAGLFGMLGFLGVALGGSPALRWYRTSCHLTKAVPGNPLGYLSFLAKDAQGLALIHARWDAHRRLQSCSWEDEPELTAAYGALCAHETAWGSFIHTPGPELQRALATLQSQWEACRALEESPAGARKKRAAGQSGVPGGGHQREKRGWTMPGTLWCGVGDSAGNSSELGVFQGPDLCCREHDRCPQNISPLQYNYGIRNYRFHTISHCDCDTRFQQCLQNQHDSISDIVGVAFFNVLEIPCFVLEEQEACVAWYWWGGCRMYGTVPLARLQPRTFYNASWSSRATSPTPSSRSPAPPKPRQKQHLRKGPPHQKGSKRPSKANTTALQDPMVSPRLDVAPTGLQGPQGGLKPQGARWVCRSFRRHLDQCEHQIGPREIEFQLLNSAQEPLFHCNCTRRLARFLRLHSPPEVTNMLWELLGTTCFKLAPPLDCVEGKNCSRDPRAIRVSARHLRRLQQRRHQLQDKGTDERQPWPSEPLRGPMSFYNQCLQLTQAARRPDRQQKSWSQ
JMH597 growth rt – retest: blocks Vibrio harveyi JMH597 growth; shares compounds with AI-2 QS mod; OD600 absorbance, 9 h; lacks LuxN and CqsS sensors; growth inhibition, % at 7.5 µM; hit rate 1% among 750;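 active = every replicate shows growth inhibition above 50%; inconclusive = at least half, but not all, replicates pass that cutoff; inactive = fewer than half of replicates pass it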
BB721 const-QS lum – retest counter-screen: lowers luminescence of constitutive-QS Vibrio harveyi BB721 | 9 h | inhibition, % at 7.5 µM | AID 2727 | shares compounds with AI-2 QS mod | hit rate 95% among 750;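 active = inhibition above about 80% in every replicate, not just on average, limit read from the data; inconclusive = at least half of replicates past the limit, but not all; inactive = fewer than half of replicates past the limit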
BB721 growth rt – retest: inhibitors of Vibrio harveyi BB721 growth | shares compounds with AI-2 QS mod | OD600 absorbance, 9 h | growth inhibition, % at 7.5 µM | hit rate 3% among 750 | AID 2728;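 active = every replicate shows growth inhibition above 50%; inconclusive = at least half but not all replicates above 50% inhibition; inactive = under half of replicates above 50% inhibition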
AI-2 QS JMH597 – Vibrio harveyi AI-2 signaling luminescence modulation – JMH597 strain, confirmation; shares compounds with AI-2 QS mod; hit rate 97% among 750; AID 2736; Vibrio harveyi JMH597 AI-2 quorum sensing luminescence, 9 h; luxN and CqsS knockout, AI-2 only; inhibition, % at 7.5 µM;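 active = every replicate shows more than 75% inhibition of signal versus neutral control wells; inconclusive = half to three quarters of replicates exceed 75% inhibition; inactive = fewer than half of replicates exceed 75% inhibition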
The depositor's hits bear a star.

Screening Cc1ccc(CNC(=O)/C=C/c2ccccc2Cl)cc1 returned Rin1 Abl inh 2, ARNT TACC3 PPI -10, AI-2 QS mod -93*, HGIII-sPLA2 inh -7, JMH597 growth rt -4, BB721 const-QS lum 96*, BB721 growth rt -3 and AI-2 QS JMH597 97*.
`COc1ccc(C#Cc2cnc3c(c2)C(=O)N([C@H](C)CO)C[C@H](C)[C@H](CN(C)S(=O)(=O)c2cccs2)O3)cc1OC` gave ARNT TACC3 PPI -2.
For Cc1cccc(-c2ccc([C@H]3[C@@H](CO)N4CCCCN(Cc5cccnc5)C[C@H]34)cc2)c1 the results were ARNT TACC3 PPI 23.
O=C(Nc1ccc2c(c1)OCO2)N[C@@H]1CC[C@@H](CCNC(=O)C2CCCC2)O[C@H]1CO was read as ARNT TACC3 PPI -10.
COC(=O)Cc1ccc(NC(=S)NCC(C)C)cc1 was read as Rin1 Abl inh 2, ARNT TACC3 PPI -3, AI-2 QS mod 26 and HGIII-sPLA2 inh 11.
Screening Cc1noc(C)c1S(=O)(=O)Nc1ccc2c(c1)C(=O)N([C@H](C)CO)C[C@@H](C)[C@H](CN(C)Cc1ccc3c(c1)OCO3)OCCCC[C@@H](C)O2 returned ARNT TACC3 PPI -2.
COc1cccc(NC(=O)CN2C(=O)NC(C)(c3ccc(C)cc3)C2=O)c1 (stereo not drawn) was read as Rin1 Abl inh 0, ARNT TACC3 PPI -31, AI-2 QS mod -90*, HGIII-sPLA2 inh -3, JMH597 growth rt 21, BB721 const-QS lum 92*, BB721 growth rt 25 and AI-2 QS JMH597 95*.
`COc1cccc(NC(=O)CN2C(=O)NC(c3ccccc3)(c3ccccc3)C2=O)c1` gave Rin1 Abl inh 1, ARNT TACC3 PPI 10, AI-2 QS mod -93*, HGIII-sPLA2 inh -27, JMH597 growth rt 8, BB721 const-QS lum 93*, BB721 growth rt 10 and AI-2 QS JMH597 97*.
For CC(=O)N(C)C[C@@H]1Oc2cc(C#Cc3ccccn3)ccc2S(=O)(=O)N([C@@H](C)CO)C[C@H]1C the results were ARNT TACC3 PPI -8.
For COc1ccc(Cl)cc1N(CC(=O)N1CCCC1)S(C)(=O)=O the results were Rin1 Abl inh 0, ARNT TACC3 PPI -6, AI-2 QS mod inconclusive, HGIII-sPLA2 inh 4, JMH597 growth rt -12, BB721 const-QS lum -7, BB721 growth rt 6 and AI-2 QS JMH597 -7.
Screening CO[C@H]1CC[C@H]2CCOc3ccc(C#N)cc3C(=O)N(C)C[C@H](OC)[C@@H](C)C(=O)N(C)C[C@H]1O2 returned ARNT TACC3 PPI -3.
CC(C)c1ccc(/C=C/C(=O)Nc2nn[nH]n2)cc1 was read as AI-2 QS mod 88.
`O=C(/C=C/c1ccc(F)cc1)NCc1cccs1` gave Rin1 Abl inh 0, ARNT TACC3 PPI -10, AI-2 QS mod -90*, HGIII-sPLA2 inh -1, JMH597 growth rt 4, BB721 const-QS lum 95*, BB721 growth rt 12 and AI-2 QS JMH597 96*.
`COc1ccc(-c2cnc3c(c2)C(=O)N([C@H](C)CO)C[C@@H](C)[C@@H](CN(C)Cc2ccc(C(=O)O)cc2)O3)cc1` gave ARNT TACC3 PPI -1.
O=C(N/N=C/C=C/c1ccccc1)c1ccccn1 was read as Rin1 Abl inh 0, ARNT TACC3 PPI 27, AI-2 QS mod 6 and HGIII-sPLA2 inh -3.
Cc1ccc(NC(=O)CCc2ccc(C)o2)cc1 was read as Rin1 Abl inh 0, ARNT TACC3 PPI -1, AI-2 QS mod inconclusive, HGIII-sPLA2 inh -24, JMH597 growth rt 23, BB721 const-QS lum 87*, BB721 growth rt 2 and AI-2 QS JMH597 92*.
Screening CC(C)=CC(=O)Nc1ccc(OCc2ccccc2)cc1 returned Rin1 Abl inh -2, ARNT TACC3 PPI 9, AI-2 QS mod -83*, HGIII-sPLA2 inh -5, JMH597 growth rt -16, BB721 const-QS lum 94*, BB721 growth rt -5 and AI-2 QS JMH597 96*.
For Clc1cccc(CSc2nc3ccncc3[nH]2)c1 the results were Rin1 Abl inh 0, ARNT TACC3 PPI 0, AI-2 QS mod -89*, HGIII-sPLA2 inh -9, JMH597 growth rt -38, BB721 const-QS lum 96*, BB721 growth rt -33 and AI-2 QS JMH597 96*.
N/C(=N\OC(=O)CCCOc1ccccc1)c1ccccc1 was read as Rin1 Abl inh 3, ARNT TACC3 PPI -7, AI-2 QS mod -83*, HGIII-sPLA2 inh 0, JMH597 growth rt 3, BB721 const-QS lum 92*, BB721 growth rt 5 and AI-2 QS JMH597 93*.
Screening c1cc(N2CCCCC2)nc(N2CCCCC2)n1 returned Rin1 Abl inh -2, ARNT TACC3 PPI -6 and HGIII-sPLA2 inh 13.
Screening CC(C)NC(=O)Nc1ccc2c(c1)CC(=O)N([C@@H](C)CO)C[C@H](C)[C@@H](CN(C)S(=O)(=O)c1cccs1)O2 returned ARNT TACC3 PPI -17.
Screening Cc1ccc(CSc2nnc(-c3cccnc3)n2N)cc1 returned Rin1 Abl inh -5, ARNT TACC3 PPI -4, AI-2 QS mod -90*, HGIII-sPLA2 inh 6, JMH597 growth rt -8, BB721 const-QS lum 96*, BB721 growth rt -1 and AI-2 QS JMH597 97*.
Screening COc1cccc(NC(=O)Cn2nnc(-c3ccccc3N)n2)c1 returned Rin1 Abl inh 1, ARNT TACC3 PPI -1, AI-2 QS mod -81*, HGIII-sPLA2 inh -5, JMH597 growth rt 18, BB721 const-QS lum 97*, BB721 growth rt 34 and AI-2 QS JMH597 97*.
O=C(Nc1nnc(-c2ccccc2Cl)o1)c1ccc(S(=O)(=O)N2CCCCCC2)cc1 was read as AI-2 QS mod 24.
For CCNCCC(CCC(C)C)c1ccc2c(c1)OCO2 (stereo not drawn) the results were Rin1 Abl inh 1, ARNT TACC3 PPI 3, AI-2 QS mod 22 and HGIII-sPLA2 inh -4.
For C[C@H](CO)N1C[C@H](C)[C@H](CN(C)C(=O)Cc2ccccc2)OCCCC[C@H](C)Oc2ccc(NS(=O)(=O)c3cn(C)cn3)cc2C1=O the results were ARNT TACC3 PPI -2.
For Cc1ccc(S(=O)(=O)NC(=O)NCc2ccc(Cl)cc2)cc1 the results were Rin1 Abl inh 3, ARNT TACC3 PPI 16, AI-2 QS mod 37 and HGIII-sPLA2 inh -5.
